Measurements reported in PubChem BioAssay (NCATS).
Results filed as inconclusive are left out. The source made the active and inactive calls. Calls come from the whole dose curve; as a rule, active = well fitted curve in the direction sought with a large enough effect; inconclusive = small, poorly fitted or top-dose-only effect, or another doubt; inactive = no such curve, though single readings can be large; an effect the other way counts as inactive or inconclusive.

Experiments:
[1] = molecular target: Calcium and integrin-binding protein 1 (Homo sapiens) (UniProt Q99828); test: Primary qHTS for Identification of Calcium Integrin Binding Protein 1 (CIB1) Competitor (AID 1508620);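 note: GST tagged CIB1 binding a fluorescein labelled alphaIIb integrin peptide tracer; top concentration of the series differs between compounds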
Calcium and integrin-binding protein 1 (Homo sapiens), sequence (Q99828 whole entry, looked up): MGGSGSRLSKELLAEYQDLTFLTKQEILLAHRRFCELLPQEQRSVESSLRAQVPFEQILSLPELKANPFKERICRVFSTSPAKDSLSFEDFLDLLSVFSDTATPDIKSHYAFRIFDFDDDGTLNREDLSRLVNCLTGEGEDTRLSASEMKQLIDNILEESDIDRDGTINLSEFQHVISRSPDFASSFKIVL
Method in brief: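 Fluorescence polarization competition: CIB1-GST (1 uM final) preincubated with compound 15 min at room temperature, then FITC-labeled alphaIIb peptide (100 nM final) added for another 15 min. Polarization read at Ex 480/Em 540.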

[2] = Primary qHTS for inhibitors of nuclear receptor binding SET domain protein 2 (NSD2) in an isogenic RCH-ACV NSD2 p.E1099K mutant (9B) (AID 1645876); note: nearly all actives have a fitted effect of over 70% in size
[3] = Primary qHTS for inhibitors of nuclear receptor binding SET domain protein 2 (NSD2) in an RCH-ACV wild type WT cells (2C) (AID 1645877); note: nearly all actives have a fitted effect of over 70% in size
% is set by controls: 0 for no effect and ±100 for the full control effect.

O=C(O)c1ccnc2cc(C(OCCN3CCCCC3)c3ccccc3Cl)[nH]c12 (stereo unspecified)
inactive: Potency [1] | Potency [2] | Potency [3]

C[C@@]1(C(=O)O)CC[C@]2(C)CC[C@]3(C)C4=CC(=O)c5cc(O)c(O)cc5[C@]4(C)CC[C@@]3(C)[C@@H]2C1
inactive: Potency [1] | Potency [2] | Potency [3]

C=C[C@H]1[C@H](O[C@@H]2O[C@H](CO)[C@@H](O)[C@H](O)[C@H]2O)OC=C2C(=O)OCC[C@H]21
inactive: Potency [1] | Potency [2] | Potency [3]

C[C@]12CC[C@H]3[C@@H]([C@H](O)CC4=CC(=O)CC[C@@]43C)[C@@H]1CC[C@@H]2O
inactive: Potency [1] | Potency [2] | Potency [3]

CCC(C)(C#N)O[C@@H]1O[C@H](CO)[C@@H](O)[C@H](O)[C@H]1O (stereo partly specified)
inactive: Potency [1] | Potency [2] | Potency [3]

C=CC(C)(O)CC/C=C(\C)C(=O)O[C@H]1[C@H](O)[C@@H](CO)O[C@@H](OC(=O)[C@]23CCC(C)(C)CC2C2=CCC4[C@@]5(C)CC[C@H](O[C@@H]6O[C@H](CO[C@@H]7OC[C@H](O)[C@H](O)[C@H]7O[C@@H]7OC[C@@H](O)[C@H](O)[C@H]7O)[C@@H](O)[C@H](O)[C@H]6O)C(C)(C)C5CC[C@@]4(C)[C@]2(C)CC3)[C@@H]1OC1OC(C)C(O[C@@H]2OC[C@@H](O)[C@H](O[C@@H]3OC[C@@H](O)[C@H](O)[C@H]3O)[C@H]2O)C(O)C1O (stereo partly specified)
inactive: activity change, negative = inhibition [1] -11.1% [at 12.4 µM] | activity change, negative = viability loss [2] -17.9% [at 9.23 µM] | activity change, negative = cell killing [3] -28.4% [at 9.23 µM]

COC(=O)[C@@]12C(=O)C(C)C(=O)[C@]1(C)C(C)=C[C@H]1[C@]3(C=O)CC[C@H](OC(C)=O)C(C)(C)[C@H]3CC[C@@]12C (stereo partly specified)
inactive: Potency [1] | Potency [2] | Potency [3]
